Sampled rows, rich in hits. Any-hit rate of the full collection: about 15%.
SARS PLpro yeast: inhibitors of SARS-CoV papain-like protease in yeast | Potency, µM (titrated, usually from 32.9 µM), hits mostly activators | S. cerevisiae expressing SARS-CoV PLpro, growth rescue | AID 485353 | 330,000 compounds, 0.19% hits; calls by dose curve; further: nearly all actives have a fitted effect of over 55% in size
Sm TGR block: blocks Schistosoma mansoni thioredoxin glutathione reductase; Q962Y6; 360,000 compounds, 3% hits; Potency, µM (doses to about 114 µM), most hits filed as inhibitors; purified TGR, DTNB reduction, TNB absorbance 405 nm; AID 485364; further: nearly all actives have a fitted effect of over 60% in size
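TGR 20 nM + NADPH 100 uM (dispensed conc.), cpd preinc 15 min RT; start with NADPH (500 uM addition) then DTNB (15 mM addition). Kinetic TNB absorbance, 405 nm filter. Four-parameter Hill fit across titration.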
Pf growth 96h: P. falciparum growth inhibition at 96 hour, primary screen for plastid delayed-death inhibitors. 320,000 compounds, 6.9% hits. P. falciparum luciferase reporter growth, 96 h. AID 504834. Potency, µM (series often up to 28.7 µM), hits mostly inhibitors
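Cell-based qHTS: luciferase-tagged P. falciparum in erythrocytes (2% hematocrit, 0.05% parasitemia final) incubated with compounds for 96 hours, 37 C, 5% CO2; luciferase detection reagent then added and luminescence measured.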
HCV inh: blocks hepatitis C virus. Potency, µM (doses to about 41.8 µM), actives largely listed as inhibitors. 340,000 compounds, 3.4% hits. Huh7.5.1 HCVcc-Cre infection, luciferase reporter, 44 h. AID 651820
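Cells (1,000/well) were plated 4 h before compound, then infected with HCVcc-Cre virus (~0.5 moi). After 44 h further culture, infection was read as luciferase luminescence following a 15 min substrate incubation at room temperature.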
HCMV antiviral: human cytomegalovirus inhibition; HFF cells, HCMV-luciferase reporter, 72 h; active compounds read low; activity change, negative = inhibition, % at 57.5 µM; 410,000 compounds, 4.5% hits; AID 1259415; in the data active means activity change below about -60%; inconclusive means no clear call, values can overlap the other calls; inactive means above about -39%
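HFF cells seeded 16 h at 37C, treated with compounds, infected with luciferase-reporter HCMV at MOI 1 PFU/cell; luciferase read at 72 h post infection, normalized to buffer-only and Salinomycin controls.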
Pf growth 48h: inhibits P. falciparum growth in the first generation, 48 h; P. falciparum luciferase growth in erythrocytes, 48 h; Potency, µM (highest dose often 28.7 µM), hits mostly inhibitors; 310,000 compounds, 5.9% hits; AID 504832
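Erythrocytes infected with P. falciparum carrying an integrated firefly luciferase reporter (2% hematocrit, 0.1% parasitemia final) were exposed to compounds in RPMI 1640 with 0.5% Albumax at 37 C, 5% CO2. Growth inhibition was scored as reduced luminescence.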
Numbers stand for hits; i = inactive; ? = inconclusive; nt = no result shown; ! = not active in a repeat; [ ] = another dose, or the depositor's remark. Unless noted, the call rests on the fitted dose curve; in most records, active means well fitted curve in the direction sought with a large enough effect; inconclusive means small, poorly fitted or top-dose-only effect, or another doubt; inactive means no such curve, though single readings can be large; an effect the other way counts as inactive or inconclusive.

SMILES	SARS PLpro yeast	Sm TGR block	Pf growth 96h	HCV inh	HCMV antiviral	Pf growth 48h
O=C(C1=C[C@@H](c2ccccc2)C[C@@H](OCCCCO)O1)N1CCOCC1	i	40µM	i	i	i	i
N#CC(CC(=O)OCc1ccccc1)NC(=O)OCc1ccccc1 (stereo unspecified)	nt	nt	nt	nt	i	nt
Cc1cc(N2CCOCC2)n2nc(C)c(-c3ccccc3Cl)c2n1	i	i	5.2µM	?	i	?
Cc1nc(-c2cccc(S(=O)(=O)N3CC(C)OC(C)C3)c2)cs1 (stereo unspecified)	i	i	?	i	i	i
CC(=O)Oc1ccc(C(=O)[C@H]2[C@H]3C(=O)N(c4ccccc4)C(=O)[C@H]3[C@@H]3C=CC=NN32)cc1	i	?	i	i	i	i
O=C(O)CCC(=O)c1ccc2c(c1)OCCO2	i	i	?	i	i	nt
Cc1ccc(-c2noc(C(C)NC(=O)c3ccco3)n2)cc1 (stereo unspecified)	nt	i	nt	nt	i	nt
CC1CCc2c(sc(NC(=S)NC(=O)c3ccccc3)c2C#N)C1 (stereo unspecified)	i	?	i	i	i	i
CCOC(=O)C(NC(=O)CC)(Nc1sc(C)c(CC)c1C#N)C(F)(F)F (stereo unspecified)	i	50µM	i	i	?	i
CN(c1cccc(Cl)c1)S(=O)(=O)c1cccc(C(=O)Nc2nc3ccccc3[nH]2)c1	i	i	?	?	-99	15µM
CCOC(=O)C1CCN(c2c(NCc3ccc(C(=O)Nc4ccc(C)cc4)cc3)c(=O)c2=O)CC1	i	i	4.15µM	?	i	4.65µM
CC(C)(C)c1ccc(NC(=O)COC(=O)C2(C)CC2(Cl)Cl)cc1 (stereo unspecified)	i	i	i	11.2µM	i	i
Cc1ccccc1C(=O)OCn1nnc2ccccc2c1=O	?	i	8.3µM	i	?	i
Cc1ccc(C(=O)c2cnc3cc4c(cc3c2S(=O)(=O)c2ccccc2)OCCO4)cc1	i	i	?	i	-93.6	3.29µM
CCOC(=O)N1CCN(C2CC(=O)N(c3ccccc3)C2=O)CC1 (stereo unspecified)	i	i	i	i	i	i
O=C(COc1ccc(/C=C\[N+](=O)[O-])cc1)N1CCOCC1	i	22µM	i	i	i	?
Cc1ccc(NC(=S)Nc2ccc(OC(F)F)c(Cl)c2)cc1Cl	i	i	?	?	-89	?
CCN(CC)S(=O)(=O)c1ccc(N2CCOCC2)c(NC(=O)Cc2cccc3ccccc23)c1	i	i	3.7µM	i	i	13µM
O=C(Oc1ccc(Cl)c2cccnc12)N1CCOCC1	i	i	?	i	i	i
COc1ccc2ccccc2c1/C=N/NC(=O)c1cccc([N+](=O)[O-])c1	i	i	i	?	-62	i
CCOc1ccc2c(c1)C(C)=CC(C)(C)N2S(=O)(=O)c1ccc(F)cc1	i	i	?	?	i	i
CC(=O)N1c2ccc(S(=O)(=O)NCCC(=O)N(C)Cc3ccccc3)cc2CC1C (stereo unspecified)	i	i	7.4µM	i	i	i
CCC[C@H]1[C@@H](NS(=O)(=O)c2ccc(Br)cc2)CC[C@@]23CCCN2C(=O)CCC[C@@H]13	nt	nt	nt	nt	i	nt
COC(=O)c1ccc(-c2sc3nc(N4CCOCC4)c4c(c3c2N)CCCC4)o1	i	i	9.3µM	?	i	i
CCOC(=O)c1c(Nc2ccc(O)cc2)nnc(-c2ccccc2)c1-c1ccccc1	nt	45µM	nt	nt	i	nt
SMILES	SARS PLpro yeast	Sm TGR block	Pf growth 96h	HCV inh	HCMV antiviral	Pf growth 48h
COC(=O)C1=C(C)N(Cc2cccc(C(F)(F)F)c2)C(=NCC2CC2)NC1c1cccc(C(F)(F)F)c1 (stereo unspecified)	nt	nt	nt	nt	-85	nt
CC1CCCCN1CCCNc1ccc(C(CC(N)=O)NC(=O)Cc2ccc(Cl)cc2)cc1[N+](=O)[O-] (stereo unspecified)	i	i	i	i	?	i
CC(=O)N1CCN(C(=O)c2cc(C)oc2C)CC1	i	nt	nt	i	i	nt
CCOc1ccc(OCC)c(NC(=O)CN2CCN(c3ccc(C)cc3C)CC2)c1	i	i	i	i	i	8.3µM
COc1ccc(/C(N)=N/OC(=O)C2CCCCC2)cc1	i	89µM	i	i	i	i
C/C(=N\NC(=O)c1ccccc1N)c1ccc(NC(=O)Cc2ccccc2)cc1	i	i	i	i	i	9.3µM
COc1ccc2[nH]c(=O)c(CN(Cc3cccs3)S(=O)(=O)c3cccc4nsnc34)cc2c1	i	i	i	10µM!	?	7.4µM
O=C(CN1C(=O)C2CC=CCC2C1=O)Nc1nc2ccccc2[nH]1 (stereo unspecified)	i	i	19µM	i	?	i
CCOC(=O)/C(=C/C=C1\Sc2ccccc2N1CC)C(C)=O	i	i	i	?	nt	?
Cc1ccccc1CNC(=O)C1CCN(S(=O)(=O)Cc2ccccc2)CC1	nt	i	nt	nt	i	nt
CCc1nc(NCCCn2ccnc2)c2oc3ccccc3c2n1	i	i	13.1µM	i	i	?
CC(=O)c1ccc(OCC(=O)OCC(=O)c2ccc(S(=O)(=O)N3CCCCC3)cc2)cc1	nt	nt	nt	nt	i	nt
CCOC(=O)C1CCN(C(=O)c2ccc3c(=O)n4nc(Nc5ccccc5OC)sc4nc3c2)CC1	nt	nt	nt	nt	i	nt
Cn1c(/C=C/c2ccc(Br)cc2)c([N+](=O)[O-])c(=O)n(C)c1=O	i	?	i	?	-100	9.3µM
Cc1ccc(NC(=S)NNC(=O)C2CC2c2ccc(C)cc2)cc1 (stereo unspecified)	?	i	?	?	i	?
Cc1ccc(NC(=O)Nc2nnc(SCC(=O)N(C(C)C)C(C)C)s2)cc1	nt	i	nt	nt	-80	nt
CC(=O)c1ccc(NC(=O)C(C)Nc2ccc(Cl)cc2)cc1 (stereo unspecified)	i	i	i	i	i	?
O=C(CN1CCN(c2cccc(C(F)(F)F)c2)CC1)N(C1CCCC1)C1CCS(=O)(=O)C1 (stereo unspecified)	i	i	8.3µM	?	i	15µM
COc1cc([N+](=O)[O-])cc(/C=N/NC(=O)CC#N)c1O	7.1µM	i	?	nt	nt	i
CCOC(=O)Nc1c(C(=O)OC)[nH]c2cc(OC)ccc12	i	i	?	25µM	i	i
Clc1ccc(Cn2c(-c3cccnc3Cl)nc3ccccc32)cc1	i	i	?	?	i	?
Nc1cc(=O)[nH]c(SCC(=O)NC2CCCCCCC2)n1	i	nt	nt	i	i	nt
COc1ccc(-c2nnn3c2nc(NCCc2ccc(OC)c(OC)c2)c2ccccc23)cc1	nt	i	nt	nt	i	nt
CCCN(Cc1nnc(-c2ccccc2Cl)o1)C(=O)c1cc([N+](=O)[O-])cc([N+](=O)[O-])c1	i	i	?	i	i	?
COC(=O)N/N=C/c1cn(CC(C)COc2ccccc2)c2ccccc12 (stereo unspecified)	i	i	i	?	i	i

High-throughput results deposited in PubChem BioAssay by National Center for Advancing Translational Sciences (NCATS).
